High-throughput results (PubChem BioAssay)
Compounds with a hit are over-represented: about 9.3% of the library has one in this group of screens.
ELG1 repair inh = ELG1-dependent DNA repair inhibition. AID 504467. HEK293T ELG1-luciferase reporter, luminescence, 16 h; DNA damage induced by 5-fluorouridine. Potency, µM (top dose mostly 46.1 µM), for inactives: at the highest dose activity change, negative = inhibition, hits mostly inhibitors. actives 2.3% (n = 330,000); also: % is scaled to controls: 0 for no effect and ±100 for the full control effect; nearly all actives have a fitted effect of over 55% in size
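Cells (2,000 per well) received 5-fluorouridine plus test compound or DMSO and were incubated 16 hr at 37 °C, 5% CO2. Luciferase activity was read by luminescence 30 min after ONE-Glo addition; signal suppression marked inhibition of damage-induced ELG1 function.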
FLuc counter = inhibits or activates purified firefly luciferase, miR-21 counter-screen | Potency, µM (titrated, usually from 57.5 µM), for inactives: at the highest dose activity change, negative = inhibition, most hits filed as inhibitors | actives 6.9% (n = 360,000) | P08659 | purified FLuc, Km substrates, luminescence inhibition;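 also: plate controls were vehicle for no effect and reference inhibitor for full effect; nearly all actives have a fitted effect of over 55% in size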
Target sequence (P08659 whole entry, looked up): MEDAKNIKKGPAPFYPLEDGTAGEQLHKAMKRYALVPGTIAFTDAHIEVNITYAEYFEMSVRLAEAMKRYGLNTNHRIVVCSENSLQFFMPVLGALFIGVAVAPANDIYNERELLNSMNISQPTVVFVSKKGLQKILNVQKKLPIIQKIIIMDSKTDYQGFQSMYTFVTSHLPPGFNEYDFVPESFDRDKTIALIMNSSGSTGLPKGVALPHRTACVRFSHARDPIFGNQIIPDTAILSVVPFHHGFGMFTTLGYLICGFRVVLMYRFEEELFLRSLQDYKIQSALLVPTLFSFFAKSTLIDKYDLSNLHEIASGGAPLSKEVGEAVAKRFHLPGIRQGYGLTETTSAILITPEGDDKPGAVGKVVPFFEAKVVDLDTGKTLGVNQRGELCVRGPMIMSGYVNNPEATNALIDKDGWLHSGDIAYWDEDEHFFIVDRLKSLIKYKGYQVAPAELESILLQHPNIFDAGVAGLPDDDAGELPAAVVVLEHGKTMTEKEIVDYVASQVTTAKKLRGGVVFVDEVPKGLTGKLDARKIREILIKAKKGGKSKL
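Purified P. pyralis luciferase (10nM final) with 10uM D-luciferin and 10uM ATP (Km levels) in 50mM Tris acetate pH 7.5, 10mM Mg acetate, 0.01% Tween-20, 0.05% BSA; qHTS 6-point titration, ~60 µM downward; luminescence read.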
SMN2 splice up = enhancers of SMN2 splice variant expression; HEK293 SMN2-luciferase splicing reporter, luminescence, 30-36 h; Potency, µM (top dose mostly 46.1 µM), without a hit: at the highest dose activity change, positive = activation, most hits filed as activators; actives 2.8% (n = 210,000); also: % of control where 0% means no effect; nearly all actives have a fitted effect of over 55% in size
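qHTS luciferase splicing reporter: luminescence rises when SMN2 exon 7 is included in transfected HEK293 cells. Compound exposure lasted 30-36 h at 37C, with 4.5 mM final sodium butyrate as control, followed by a ONE-Glo read.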
NPC1 promoter act = activators of NPC1 promoter. Potency, µM (doses to about 9.22 µM), for the others: at the top dose activation, most hits filed as activators. Huh7 NPC1 promoter luciferase reporter, 24 h. actives 2.4% (n = 320,000); also: % of control where 0% means no effect; nearly all actives have a fitted effect of over 60% in size
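Luciferase expression driven by the NPC1 promoter was measured in stably transfected Huh7 cells after a 24 h compound incubation, using a luciferase reagent and a luminescence read.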
Rab9 promoter act = activators of Rab9 promoter; Huh7 Rab9 promoter-luciferase reporter, luminescence, 24 h; Potency, µM (highest dose often 9.22 µM), without a hit: top-dose activation, negative = inhibition, most hits filed as activators; actives 2.8% (n = 320,000); also: % of control where 0% means no effect; nearly all actives have a fitted effect of over 60% in size
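Cells were plated at 1500 per well in reduced-serum medium with 10% FBS and left 2 h. Compound in DMSO was then added for 24 h at 37 °C. Reporter signal was read by luminescence after 10 min with luciferase detection reagent.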
ELG1 genotox = inducers of genotoxicity in HEK293T ELG1-luciferase cells; HEK293T ELG1-luciferase reporter, luminescence, 16 h; actives 1.3% (n = 330,000); Potency, µM (top dose mostly 46 µM), inactives show at the highest dose activity change, positive = activation, actives largely listed as activators; also: % of control where 0% means no effect; nearly all actives have a fitted effect of over 60% in size
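ELG1-luciferase HEK293T cells, 2,000/well; compound pinned in; 16 hr, 37 °C, 5% CO2; ONE-Glo, 30 min RT; luminescence on CCD imager.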
* hit, by the source's call; u = inconclusive; x = not tested or not shown; [ ] = another dose, or the depositor's remark. Calls follow the shape of the dose curve; as a rule, active = well fitted curve in the direction sought with a large enough effect; inconclusive = small, poorly fitted or top-dose-only effect, or another doubt; inactive = no such curve, though single readings can be large; an effect the other way counts as inactive or inconclusive. Potency is read from the fitted curve at half-maximal effect.

SMILES	ELG1 repair inh	FLuc counter	SMN2 splice up	NPC1 promoter act	Rab9 promoter act	ELG1 genotox
Cc1cc(C)c2nc(-n3nc(C)cc3N)cc(C)c2c1	u	1.2µM*	11µM*	13%	u	u
O=C(c1ccc(Cl)c(S(=O)(=O)NCc2ccco2)c1)N1CCN(c2ccc(F)cc2)CC1	u	-2%	-27%	-3%	12%	-10%
Cc1ccc(C(=O)Nc2ccc(Cl)cc2C)c(Cl)c1	u	1.7µM*	10µM*	0.89µM*	3.2µM*	2.9µM*
CC(C(=O)Nc1ccc(S(=O)(=O)N2CCCC2)cc1)N(C)CC(=O)Nc1cccc(F)c1 (stereo unspecified)	-11%	x	x	x	x	-2%
Clc1ccc(-c2cnc3n2CCC3)cc1	u	13µM*	-2%	22%	u	12%
Cc1cc(NCCN2CCOCC2)n2nc(C)c(-c3ccc(Cl)cc3)c2n1	-13%	2%	-17%	0%	-1%	-37%
O=C(CCNc1cccc(Cl)c1)c1ccco1	10%	-15%	-11%	-1%	11%	2%
CCC(=O)Nc1ccc(NC(=O)c2ccco2)cc1	u	19µM*	27%	2.8µM*	2.8µM*	u
O=C(Nc1nc2ccc(S(=O)(=O)N3CCCC3)cc2s1)C1CCCCC1	u	0%	-37%	-33%	-24%	-2%
COC(=O)c1cc(C)nc(Sc2ccccc2N)n1	11%	12µM*	x	-2%	8%	-4%
O=C(OCC(=O)c1c[nH]c2ccccc12)C1=COCCO1	u	15µM*	u	u	3.5µM*	u
O=C(c1cnn2c(C(F)(F)F)cc(-c3ccco3)nc12)N1CCc2ccccc2C1	23µM*	-1%	13%	-1%	-4%	-12%
O=C(c1cnn(C(=O)c2ccccc2F)c1)c1ccccc1O	13%	u	x	-2%	-4%	1%
CCc1ccccc1NC(=O)Cn1c(-c2nonc2N)nc2ccccc21	x	-1%	-6%	x	x	x
C/C(=N\Nc1nccnc1Cl)c1ccc(F)cc1	u	24µM*	x	u	u	u
O=C(Cn1nnc(-c2ccc(N3CCOCC3)cc2)n1)N1CCOCC1	u	11µM*	x	u	27%	14%
N#Cc1c(NC(=O)CSc2ncn[nH]2)sc2c1CCCC2	-28%	8.5µM*	-62%	-11%	-7%	1%
COc1cccc(CNC(=O)CCCn2c(=O)c3cccn3c3ccc(F)cc32)c1OC	x	3%	x	x	x	x
S=C(NCc1ccco1)N1CCN(c2nc(-c3ccccc3)cs2)CC1	u	u	x	-1%	-19%	-9%
O=c1c2cnn(-c3ccccc3)c2ncn1CCc1ccccc1	u	u	17%	10%	16%	11%
COC(=O)CSc1nc(COc2ccccc2)nc2ccccc12	9%	-13%	x	0%	6%	-6%
COc1cccc(C(=O)Nc2nnc(C3CCCO3)s2)c1 (stereo unspecified)	u	15µM*	11µM*	2.8µM*	2.2µM*	u
O=Cc1cn(-c2ccccc2)nc1-c1ccc(F)cc1	u	12µM*	x	22%	5%	-6%
Cc1cccc(C)c1NC(=O)C(c1ccccc1)N1CCOCC1 (stereo unspecified)	-22%	5%	-3%	-4%	-10%	-8%
CC(C)n1cnnc1SCC(=O)Nc1ccc(N2CCCCC2)cc1	23%	6µM*	x	-3%	2%	u
SMILES	ELG1 repair inh	FLuc counter	SMN2 splice up	NPC1 promoter act	Rab9 promoter act	ELG1 genotox
Cc1ccc(-n2nc3ccc(NC(=O)c4ccco4)cc3n2)cc1	u	9.5µM*	1%	19%	u	15µM*
Cc1ccc(NC(=O)COc2cccc3ccc(C)nc23)c(Br)c1	-10%	-4%	-21%	-3%	-5%	-10%
Oc1c(C=NCc2ccccc2)sc2ccccc12	u	11µM*	2%	u	2.8µM*	u
Cc1cc(C)c(C#N)c(SCc2nnc(-c3ccccc3)o2)n1	u	3µM*	-39%[1.84 µM]	-2%	-5%	u
Cc1cc(C(=O)Nc2cccnc2)no1	3%	-2%	4%	0%	-1%	4%
Cc1ccc(C(=O)Nc2ncccc2S(=O)(=O)c2ccccc2)cc1	u	11µM*	x	2.8µM*	2.8µM*	u
COc1ccc(C(=O)Oc2ccc(C(C)=O)cc2)c(OC)c1	u	12µM*	7%	-1%	3%	9%
CCn1ccc(C(=O)Nc2ncc(C)s2)n1	u	u	x	0.79µM*	0.79µM*	0%
CCCC(=O)Nc1nc2ccc(NC(=O)c3ccc(Br)o3)cc2s1	u	-2%	u	11%	9%	-7%
COc1ccc(CCNc2cc(C)nc3c(-c4ccccc4)cnn23)cc1OC	u	-7%	-29%	0%	-1%	-5%
COc1ccc(C2CC2/C(C)=N/OC(=O)c2cccs2)cc1 (stereo unspecified)	u	24µM*	11%	0%	0%	1%
C[C@H]1NC(=O)NC1=O	x	x	6%[20.6 µM]	x	x	x
CSc1cccc(NCc2ccc([N+](=O)[O-])cc2)c1	u	-18%	-7%	-1%	-4%	5%
O=C(O)c1ccc(N=Nc2c(O)ccc3ncccc23)cc1	u	1.7µM*	x	-20%	-30%	-4%
